Screening results: PubChem, National Center for Advancing Translational Sciences (NCATS)
SARS PLP yeast: inhibitors of SARS-CoV papain-like protease in yeast; S. cerevisiae expressing SARS-CoV PLpro, growth rescue; Potency, µM (series often up to 32.9 µM), hits mostly activators; 0.19% of 330,000 active; calls by dose curve; also: nearly all actives have a fitted effect of over 55% in size
Tb PYK inh: blocks Trypanosoma brucei pyruvate kinase; Q57TT1; TbPYK enzyme, Kinase-Glo Plus ATP luminescence, 45 min; Potency, µM (doses to about 76.8 µM), most hits filed as inhibitors; 0.12% of 410,000 active; AID 624173; also: nearly all actives have a fitted effect of over 50% in size
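Assay buffer: 50 mM TEA pH 7.2, 100 mM KCl, 10 mM MgCl2, 0.05% BSA, 0.01% Tween-20. Pyruvate kinase from T. brucei plus substrate met compound, then ADP (130 uM final). Luminescence was read post 45 min RT.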
AmpC detergent: blocks E. coli AmpC beta-lactamase in detergent assay; P00811; AmpC hydrolysis of nitrocefin, absorbance 480 nm, 0.01% Triton; Potency, µM (top dose mostly 114 µM), actives largely listed as inhibitors; 0.041% of 370,000 active; also: nearly all actives have a fitted effect of over 25% in size
Target sequence (P00811 whole entry, looked up): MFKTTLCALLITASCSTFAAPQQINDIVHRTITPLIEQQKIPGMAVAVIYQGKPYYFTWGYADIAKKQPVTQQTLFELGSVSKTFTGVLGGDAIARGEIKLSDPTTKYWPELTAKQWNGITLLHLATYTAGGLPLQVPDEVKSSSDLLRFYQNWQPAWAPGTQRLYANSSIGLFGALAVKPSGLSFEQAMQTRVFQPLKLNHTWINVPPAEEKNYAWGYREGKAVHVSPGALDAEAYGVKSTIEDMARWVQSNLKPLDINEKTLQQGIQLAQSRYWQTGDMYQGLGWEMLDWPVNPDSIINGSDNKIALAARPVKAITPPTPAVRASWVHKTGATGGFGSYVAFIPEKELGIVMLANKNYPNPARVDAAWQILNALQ
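20 mM phosphate pH 7.0 + 0.01% (detergent screen) or 0.0001% Triton X-100; 5.3 nM AmpC reagent; cpd preinc 15 min RT; nitrocefin (800 uM stock) to start; A480 q20 s × 4 min; Activity was normalised to no-enzyme and no-compound control wells.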
AmpC inh no detg: inhibitors of E. coli AmpC beta-lactamase without detergent | P00811 | AmpC nitrocefin hydrolysis, absorbance 480 nm, 0.0001% Triton | Potency, µM (doses to about 57.1 µM), hits mostly inhibitors | 0.52% of 330,000 active; also: nearly all actives have a fitted effect of over 20% in size
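AmpC (5.3 nM in the dispensed reagent) in 20 mM phosphate pH 7.0 with 0.01% (detergent screen) or 0.0001% Triton X-100 was preincubated with compounds for 15 min at room temperature. Nitrocefin was then added from an 800 uM solution, and hydrolysis was followed at 480 nm.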
Sm TGR block: blocks Schistosoma mansoni thioredoxin glutathione reductase; Q962Y6; purified TGR, DTNB reduction, TNB absorbance 405 nm; Potency, µM (series often up to 114 µM), actives largely listed as inhibitors; 3% of 360,000 active; also: nearly all actives have a fitted effect of over 60% in size
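Kinetic colorimetric format: TGR-catalysed, NADPH-driven DTNB reduction monitored via TNB absorbance. Enzyme dispensed at 20 nM; compound exposure 15 min at room temperature before reaction start.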
RE007 growth inh: less growth of the S. pombe RE007 Vpr strain. S. pombe RE007 Vpr strain, BacTiter-Glo ATP luminescence, 24 h. Potency, µM (doses to about 92.2 µM), hits mostly inhibitors. AID 651644. 0.21% of 360,000 active; active = well fitted falling curve with a large enough effect; inconclusive = small, poorly fitted or top-dose-only effect; inactive = no such curve, though single readings can be large or run the other way; also: nearly all actives have a fitted effect of over 50% in size
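Fission yeast strain RE007, carrying one chromosomally integrated HIV-1 vpr copy, was seeded at OD 0.01 in PMG+AL medium with 23 nL pinned compound. After 24 h at 30 °C and 99% humidity, viability was read by BacTiter-Glo luminescence.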
Numbers stand for hits; 0 = inactive; ? = inconclusive; - = no result given; ! = not active in a repeat; [ ] = another dose, or the depositor's remark. Only some compounds are listed: those with a hit (about 3.3% of all), similar ones and a draw of the others. Unless noted, calls follow the shape of the dose curve; as a rule, active = well fitted curve in the direction sought with a large enough effect; inconclusive = small, poorly fitted or top-dose-only effect, or another doubt; inactive = no such curve, though single readings can be large; an effect the other way counts as inactive or inconclusive.

SMILES | SARS PLP yeast | Tb PYK inh | AmpC detergent | AmpC inh no detg | Sm TGR block | RE007 growth inh
Cc1ccccc1NC1=C(Cl)C(=O)N(C2CCCCC2)C1=O | 0 | 0 | 0 | 0 | 0 | 0
O=C(CCC(=O)N1CCSc2ccccc21)NCc1ccccc1Cl | - | 0 | 0 | - | 0 | -
CC(=O)[C@@H]1[C@@H](C(=O)c2ccc(F)cc2)[C@]2(C(=O)Nc3ccccc32)[C@H]2C=Cc3cc(F)ccc3N12 | 0 | ? | ? | 0 | 50µM | 0
Cc1ccc(C(=O)O/N=C(\N)c2cccc([N+](=O)[O-])c2)cc1 | 0 | 0 | 0 | 0 | 0 | 0
CCOc1ccc(C(=O)CCN2CCCCCC2)cc1 | 0 | 0 | 0 | 0 | 0.32µM | 16µM
N#CC1=C(SCC(=O)NCc2ccccc2)NC(=O)CC1c1ccco1 (stereo not given) | 0 | ? | 0 | ? | 40µM | 0
Oc1ccc(-c2cnns2)c(O)c1 | 0 | 0 | 0 | 0 | 79µM | 0
CCOc1ccc(S(=O)(=O)N(CC(=O)N/N=C/c2ccc(-c3ccc([N+](=O)[O-])cc3)o2)c2ccccc2)cc1 | 0 | 0 | 0 | 13µM | 0 | 0
CC(C)CC(C(=O)Nc1cccc(O)c1)N1C(=O)c2ccccc2C1=O (stereo not given) | 0 | 0 | 0 | 0 | 0 | 0
Cc1cc(NC(=O)CCl)on1 | 0 | 0 | 0 | 0 | 15.8µM | 0
CCCC1=[N+](CC(=O)c2ccccc2)CCn2cccc21 | 0 | 0 | 0 | 0 | 0 | 0
O=C1CC(Cc2ccccc2)C(=O)N1Cc1ccco1 (stereo not given) | 0 | 0 | 0 | 0 | 15.8µM | 0
O=C(/C=C\c1cn(-c2ccccc2)nc1-c1ccccc1)Nc1nccs1 | 0 | 0 | 0 | 11.2µM | 0 | 0
O=C(NC(NC(=S)Nc1ccc(Cl)cc1)C(Cl)(Cl)Cl)c1ccco1 (stereo not given) | 0 | 0 | 0 | ? | ? | 0
CCCCCCCCCCCCCCCC[n+]1ccccc1 | - | 0 | - | - | - | 15.8µM!
Cc1c(C(=O)c2ccc(F)cc2F)c2ccccn2c1CCC#N | 0 | 0 | 0 | 0 | 35µM | 0
COCCn1c(C)cc(O)c(C(c2ccccc2)N2CCN(c3ccccc3F)CC2)c1=O (stereo not given) | - | 0 | 0 | - | 7.08µM | -
COc1ccc(C)cc1NC(=O)CN1C(=O)CCc2cc(S(=O)(=O)N3CCOCC3)ccc21 | - | 0 | 0 | - | 0 | -
COc1ccc(NC(=O)CCS(=O)(=O)c2nc(-c3cccs3)cc(C(F)(F)F)n2)cc1OC | - | 0 | 0 | - | 40µM | -
CCOC(=O)CC(NC(=O)Cc1cccs1)c1ccccc1Cl (stereo not given) | 0 | 0 | 0 | 0 | 89µM | 0
COCCN=C1N[C@@H](c2ccccc2)C(C(=O)OC)=C(C)N1Cc1ccccc1 | 0 | 0 | ? | 0 | 22µM! | 0
CC(C)Oc1cccc(C(=O)NC(=S)Nc2cccc(C(F)(F)F)c2)c1 | 0 | 0 | 0 | 0 | 0 | 0
Cc1c(C(=O)Nc2cccc(C#N)c2)sc2nc3n(c(=O)c12)CCCCC3 | - | 0 | 0 | - | 5.6µM | -
CCOC(=O)N1CCC(NC(=O)CS(=O)Cc2nc(-c3ccc(C)cc3)oc2C)CC1 (stereo not given) | 0 | 0 | 0 | 0 | 45µM | 0
Cc1c(C(=O)NCc2ccc(Cl)cc2)sc2nc3n(c(=O)c12)CCCC3 | - | 0 | 0 | - | ? | -
SMILES | SARS PLP yeast | Tb PYK inh | AmpC detergent | AmpC inh no detg | Sm TGR block | RE007 growth inh
COc1ccc2[nH]c(=O)c(CNc3ccccc3OC)cc2c1 | 0 | 0 | 0 | 0 | 18µM | 0
O=C(CNC(=O)/C(=C\c1ccc(Br)cc1)NC(=O)c1ccccc1)OCc1ccccc1 | 0 | 0 | 0 | 0 | 0 | 0
NS(=O)(=O)c1ccc(NCc2ccccc2OCc2ccccc2F)cc1 | 0 | 0 | 0 | 0 | 0 | 0
COc1ccccc1/C=C/CN1CCN(Cc2ccc(C)o2)C(CCO)C1 (stereo not given) | 0 | 0 | 0 | 0 | 45µM | 0
CC1(C)CC(=O)C(CC2C(=O)CC(C)(C)CC2=O)C(=O)C1 | 0 | 0 | 0 | 0 | 2µM | 0
CN(c1ccccc1)S(=O)(=O)c1cccc(C(=O)OCC(=O)NCc2ccco2)c1 | 0 | 0 | 0 | 0 | 56µM | 0
Cc1ccc(C)c(Nc2nnc(-n3nc(C)cc3C)c3ccccc23)c1 | - | 0 | 0 | - | 0 | -
Cc1ccccc1-c1nc(CS(=O)CC(=O)N2CCN(c3cc(Cl)ccc3C)CC2)c(C)o1 (stereo not given) | - | 0 | 0 | - | 0 | -
